Measured values taken from PubChem BioAssay (Tox21).
A number with no mark means an inactive call. Results filed as inconclusive are left out. Entries that show only a call come without a potency. Calls of active or inactive are those of the source. Unless noted, calls follow the shape of the dose curve; as a rule, active = well fitted curve in the direction sought with a large enough effect in the repeat runs; inconclusive = weak or mixed curves; inactive = no such curve, though single readings can be large; an effect the other way counts as inactive or inconclusive.

Assays:
[1] = qHTS assay to identify small molecule antagonists of the estrogen receptor alpha (ER-alpha) signaling pathway using the BG1 cell line in the presence of 0.1 nM 17-beta-estradiol - cell viability counter screen (AID 1259241); also: nearly all actives have a fitted effect of over 40% in size
In short: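 In this screen, hormone-deprived VM7Luc4E2 cells were seeded at 4,000 per well, dosed with compound and 0.1 nM estradiol final, and incubated 22 hr at 37C and 5% CO2; fluorogenic live-cell protease signal reported viability.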

[2] = qHTS assay to identify small molecule antagonists of the androgen receptor (AR) signaling pathway using the MDA cell line in the presence of 0.5 nM R1881 - cell viability counter screen (AID 1259242); also: nearly all actives have a fitted effect of over 45% in size
In short: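 MDA-kb2 cells (MMTV-luciferase, AR/GR responsive) were treated with compounds plus 0.5 nM R1881 (final) for 16 hr at 37C, 0% CO2. Viability was then read in the same wells as live-cell protease fluorescence (CellTiter-Fluor, 30 min).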

[3] = qHTS assay to identify small molecule HDAC inhibitors (AID 1259364); also: top concentration of the series differs between compounds; nearly all actives have a fitted effect of over 45% in size
In short: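 Wild-type HCT-116 cells, plated overnight at 37 C, exposed to compounds 2 hr at 37 C; luminogenic HDAC-Glo substrate then added 30 min at room temperature. Luminescence reports relative endogenous class I/II HDAC activity.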

[4] = qHTS assay to identify small molecule HDAC inhibitors - cell viability counter screen (AID 1259365); also: series mostly up to about 92 µM; nearly all actives have a fitted effect of over 50% in size
In short: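 Measured quantity is CellTiter-Glo luminescence from wild-type HCT-116 cells after compound incubation of 2hr at 37C, 5% CO2; reagent developed 30min at room temperature.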

[5] = qHTS assay to identify small molecule agonists of the sonic hedgehog signaling (Shh) pathway - cell viability counter screen (AID 1259366); also: nearly all actives have a fitted effect of over 50% in size; also: potency is read from the fitted curve at half-maximal effect
In short: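 In quantitative high-throughput format, 3T3 Gli1-Luc cells were exposed to compounds for 24hr and multiplexed for viability using CellTiter-Fluor, incubated 1hr at 37C before the fluorescence read.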

[6] = qHTS assay to identify small molecule antagonists of the sonic hedgehog signaling (Shh) pathway - cell viability counter screen (AID 1259367); also: nearly all actives have a fitted effect of over 55% in size; also: potency is read from the fitted curve at half-maximal effect
In short: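 NIH/3T3-derived Gli1-Luc reporter cells, 2,000/well, plated 4 hr before compound addition, then stimulated with conditioned medium for 24 hr at 37C. Viability measured in the same wells by CellTiter-Fluor fluorescence, reagent added at 23 hr for 1 hr.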

[7] = qHTS assay to identify small molecule agonists of the sonic hedgehog signaling (Shh) pathway (AID 1259368; calls by dose curve;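 also: NIH/3T3-derived 3T3Gli1-Luc cells carrying a stable Gli1-driven firefly luciferase reporter; series mostly up to about 92 µM; nearly all actives have a fitted effect of over 15% in size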)
In short: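 NIH/3T3-derived 3T3Gli1-Luc cells with stably integrated Gli1-driven firefly luciferase, 2,000 cells/well, compounds added after 4 hr. Incubated 24 hr at 37C, 5% CO2; luminescence read after 30 min with luciferase reagent at room temperature.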

[8] = biological target: Androgen receptor (Homo sapiens) (UniProt P10275); test: qHTS assay to identify small molecule antagonists of the androgen receptor (AR) signaling pathway using the MDA cell line in the presence of 0.5 nM R1881 (AID 1259243); also: nearly all actives have a fitted effect of over 50% in size
Sequence of Androgen receptor (Homo sapiens) (P10275 whole entry, looked up): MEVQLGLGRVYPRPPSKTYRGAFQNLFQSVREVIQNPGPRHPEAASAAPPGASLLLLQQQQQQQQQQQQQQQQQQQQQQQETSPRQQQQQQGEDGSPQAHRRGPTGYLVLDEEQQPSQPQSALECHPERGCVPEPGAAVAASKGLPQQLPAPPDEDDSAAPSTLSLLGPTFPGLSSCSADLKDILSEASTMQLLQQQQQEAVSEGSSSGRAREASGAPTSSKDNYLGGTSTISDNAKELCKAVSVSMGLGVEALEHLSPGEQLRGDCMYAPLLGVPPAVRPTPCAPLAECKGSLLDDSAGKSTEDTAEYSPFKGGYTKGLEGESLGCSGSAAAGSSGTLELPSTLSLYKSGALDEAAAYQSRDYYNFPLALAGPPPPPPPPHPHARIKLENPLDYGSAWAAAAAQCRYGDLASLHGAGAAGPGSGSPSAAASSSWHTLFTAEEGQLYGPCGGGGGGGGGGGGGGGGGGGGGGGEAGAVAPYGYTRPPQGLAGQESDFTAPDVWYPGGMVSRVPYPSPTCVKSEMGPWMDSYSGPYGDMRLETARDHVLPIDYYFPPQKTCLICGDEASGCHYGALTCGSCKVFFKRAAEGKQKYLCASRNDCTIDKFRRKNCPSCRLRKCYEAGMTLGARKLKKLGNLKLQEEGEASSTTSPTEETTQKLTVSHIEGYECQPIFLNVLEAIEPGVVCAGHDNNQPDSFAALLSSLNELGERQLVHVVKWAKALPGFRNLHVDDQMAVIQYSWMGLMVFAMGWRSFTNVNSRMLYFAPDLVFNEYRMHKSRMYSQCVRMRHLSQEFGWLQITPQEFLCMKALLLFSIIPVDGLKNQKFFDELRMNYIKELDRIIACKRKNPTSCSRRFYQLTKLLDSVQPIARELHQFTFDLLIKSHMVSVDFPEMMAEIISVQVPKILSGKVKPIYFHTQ
In short: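 MDA-kb2 cells (MMTV-luciferase, responsive to AR and GR) at 3,000/well, rested 5 h at 37C, 0% CO2, then given compounds plus 0.5 nM R1881 (final) for 16 hr. Luciferase read with ONE-Glo after 30 min at room temperature.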

[9] = biological target: Estrogen receptor (Homo sapiens) (UniProt P03372); test: qHTS assay to identify small molecule antagonists of the estrogen receptor alpha (ER-alpha) signaling pathway using the BG1 cell line in the presence of 0.1 nM 17-beta-estradiol (AID 1259244); also: nearly all actives have a fitted effect of over 50% in size
Sequence of Estrogen receptor (Homo sapiens) (P03372 whole entry, looked up): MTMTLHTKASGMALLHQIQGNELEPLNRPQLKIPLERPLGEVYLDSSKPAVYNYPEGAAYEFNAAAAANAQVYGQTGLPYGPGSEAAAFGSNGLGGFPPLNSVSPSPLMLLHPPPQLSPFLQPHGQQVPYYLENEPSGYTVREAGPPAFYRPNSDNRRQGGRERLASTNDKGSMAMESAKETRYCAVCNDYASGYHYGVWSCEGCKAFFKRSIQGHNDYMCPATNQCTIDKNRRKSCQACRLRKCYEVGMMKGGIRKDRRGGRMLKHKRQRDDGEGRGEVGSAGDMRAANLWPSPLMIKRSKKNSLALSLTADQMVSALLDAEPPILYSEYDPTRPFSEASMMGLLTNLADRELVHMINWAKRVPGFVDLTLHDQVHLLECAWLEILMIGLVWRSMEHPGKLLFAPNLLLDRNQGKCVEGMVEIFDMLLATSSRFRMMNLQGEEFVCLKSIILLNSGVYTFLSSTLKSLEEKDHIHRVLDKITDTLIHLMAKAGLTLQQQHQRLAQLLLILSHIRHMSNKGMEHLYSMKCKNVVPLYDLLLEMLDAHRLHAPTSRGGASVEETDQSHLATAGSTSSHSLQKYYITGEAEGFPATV
In short: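 VM7Luc4E2 cells (endogenous full-length ER-alpha, 4×ERE-luciferase), kept 5 days in phenol red-free, charcoal-stripped FBS medium; 4,000 cells/well. Compounds added with 0.1 nM (final) 17beta-estradiol, 22 hr at 37C; luminescence read with ONE-Glo after 30 min.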

[10] = qHTS assay to identify small molecule phospholipidosis (PLD) inducers (AID 1259344; active = well fitted curve in the direction sought with a large enough effect; an effect the other way counts as inactive or inconclusive; also: potency is read from the fitted curve at half-maximal effect)
In short: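 HepG2 cells, 900/well, treated with compound plus LipidTOX Red for 24 h at 37 C; amiodarone positive and DMSO negative controls. Fixed with paraformaldehyde/Hoechst, then high-content imaging scored LipidTOX pit count and integrated intensity per well and per cell.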

SMILES | outcome [1] | Potency [2] | Potency [3] | outcome [4] | Potency [5] | Potency [6] | outcome [7] | Potency [8] | Potency [9] | Potency [10]
CCCCS(=O)(=O)Cl | inactive | inactive | inactive | inactive | inactive | inactive | inactive | – | – | –
CCOC(=O)CC(SP(=S)(OC)OC)C(=O)OCC (stereo unspecified) | – | inactive | inactive | inactive | inactive | – | inactive | inactive | inactive | inactive
O=C(O)C(F)(F)C(F)(F)C(F)(F)C(F)(F)C(F)(F)C(F)(F)F | inactive | inactive | inactive | inactive | inactive | inactive | inactive | – | – | –
CCOP(=O)(CN(CCO)CCO)OCC | inactive | inactive | inactive | inactive | inactive | inactive | inactive | – | – | –
Clc1ccc(C(Cl)(Cl)Cl)cn1 | – | inactive | inactive | inactive | inactive | inactive | inactive | inactive | inactive | –
C#CCOC(=O)/C=C(C)/C=C/CC(C)CCCC(C)C (stereo unspecified) | inactive | inactive | inactive | inactive | inactive | inactive | inactive | – | – | –
c1ccc2c(c1)CCNC2 | inactive | inactive | inactive | inactive | inactive | inactive | inactive | – | – | –
O=c1[nH]c2ccccc2o1 | inactive | inactive | inactive | inactive | inactive | – | inactive | – | – | –
CCCCCCC1CCOC1=O (stereo unspecified) | inactive | inactive | inactive | inactive | inactive | inactive | inactive | – | – | –
C=CC=O | inactive | inactive | inactive | inactive | inactive | inactive | inactive | – | – | –
CCCOC(=O)Cc1ccc(OCC(=O)N(CC)CC)c(OC)c1 | – | inactive | inactive | inactive | inactive | inactive | inactive | – | – | inactive
C[C@]12C=CC(=O)C=C1CC[C@@H]1[C@@H]2CC[C@@]2(C)[C@H]1CC[C@]2(C)O | – | inactive | inactive | inactive | inactive | inactive | inactive | – | – | inactive
ClCOCCl | – | inactive | inactive | inactive | inactive | – | inactive | – | inactive | –
Cn1c(N)nc2c3cccnc3ccc21 | – | inactive | inactive | inactive | 26 µM (active) | 26 µM (active) | inactive | – | inactive | –
NC1(c2ccccc2)CCCCC1 | – | inactive | inactive | inactive | 30.4 µM (active) | – | inactive | – | inactive | 8.91 µM (active)
CCC(C)(C#N)N=NC(C)(C#N)CC (stereo unspecified) | – | inactive | inactive | inactive | inactive | – | inactive | – | inactive | –
O=C(O)C(Br)(Br)Br | – | inactive | inactive | inactive | inactive | inactive | inactive | – | inactive | –
CC(C)[N+](C)(CCC(C(N)=O)(c1ccccc1)c1ccccc1)C(C)C | – | inactive | inactive | inactive | inactive | inactive | – | – | inactive | inactive
NCC1(CC(=O)O)CCCCC1 | – | inactive | inactive | inactive | inactive | inactive | inactive | – | – | inactive
NNC(N)=O | – | inactive | inactive | inactive | inactive | inactive | – | – | inactive | –
C[C@@H](N)[C@@H](O)c1ccccc1 | – | inactive | inactive | inactive | inactive | inactive | inactive | – | – | inactive
O=C(Cl)C(Cl)Cl | – | inactive | inactive | inactive | inactive | – | inactive | – | inactive | –
